# Laboratory results taken from PubChem BioAssay.
# Unmarked numbers belong to inactive results. The rule behind the calls is not given here.
# Biological target: Pantothenate synthetase (Mycobacterium tuberculosis (strain ATCC 25618 / H37Rv)) (UniProt P9WIL5)
# Assay: Coupled enzyme confirmation of inhibitors against recombinant Mtb PanC (AID 375);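 note: 0% = full reaction with vehicle and 100% = no enzyme background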
# Settings: coupled enzyme assay; at 10 µM, active compounds read high
# Sequence of Pantothenate synthetase (Mycobacterium tuberculosis (strain ATCC 25618 / H37Rv)) (P9WIL5 whole entry, looked up): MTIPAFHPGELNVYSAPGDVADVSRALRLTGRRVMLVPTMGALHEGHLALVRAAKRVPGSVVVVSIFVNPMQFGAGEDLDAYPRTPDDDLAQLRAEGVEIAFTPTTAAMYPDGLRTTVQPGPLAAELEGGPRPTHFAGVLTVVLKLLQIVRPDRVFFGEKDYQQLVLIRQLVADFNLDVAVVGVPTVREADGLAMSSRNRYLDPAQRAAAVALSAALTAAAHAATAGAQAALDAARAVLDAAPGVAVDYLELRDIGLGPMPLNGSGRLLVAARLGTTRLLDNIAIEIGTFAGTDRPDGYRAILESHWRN
row,SMILES,inhibition
1,CC(=O)N1CCc2c(sc(NC(=O)c3ccc(S(=O)(=O)N(C)C)cc3)c2C#N)C1,0%
2,Cc1ccc(C(=O)CSc2n[nH]c(-c3ccco3)n2)cc1C,1%
3,CCC(CCC(=O)Nc1cccc(C(=O)O)c1)C(=O)O (configuration not stated),2%
4,COc1ccc(OC)c(S(=O)(=O)Nc2ccc(O)c3ccccc23)c1,8%
5,O=C1CC(N2CCOCC2)C(=O)N1c1ccc2c(c1)OCO2 (configuration not stated),1%
6,O=C(c1ccccc1Br)N1CCN(c2ccccc2)CC1,8%
7,O=C(CSc1nnc2scc(-c3ccccc3)n12)N1CCN(Cc2ccccc2)CC1,6%
8,CCOC(=O)C1CCN(C(=O)CSc2n[nH]c(=O)[nH]c2=O)CC1,0%
9,CCOC(=O)C1CCCN(Cc2nc(N)nc(Nc3ccc(C)cc3)n2)C1 (configuration not stated),0%
10,COc1nnc(-c2ccc(C)c(S(=O)(=O)NCCO)c2)c2ccccc12,3%
11,COc1ccccc1N1CCN(C/C(O)=C(\C#N)c2nc(-c3ccccc3)cs2)CC1,2%
12,COc1ccccc1OCC(=O)Nc1cccc(-c2nc3ccccc3o2)c1,0%
13,C=CCSc1ncccc1C(=O)O,0%
14,CCNC(=O)CC(=O)Nc1ccccc1C(=O)O,0%
15,COC(=O)c1ccc2c(=O)n(CC3CCCO3)c(=S)[nH]c2c1 (configuration not stated),0%
16,CC(C)(C)OC(=O)N1CCC(C(=O)N2CCCCCC2)CC1,5%
17,CN(Cc1ccco1)C(=O)Cn1c(=O)oc2cc(S(=O)(=O)NCc3ccccc3)ccc21,0%
